# Screening results: PubChem, The Scripps Research Institute Molecular Screening Center
# MOR-DOR ag-1: agonists of OPRM1-OPRD1 heterodimerization, primary screen, cell-based, luminescence; AID 504326, 2011; activation, % at 9.3 µM; cells; actives 0.3% (n = 340,000); Mu-type opioid receptor (Homo sapiens) + Delta-type opioid receptor (Homo sapiens), …
# MOR-DOR inv ag: inverse agonists of MOR-DOR heterodimerization, primary screen, cell-based, luminescence; Mu-type opioid receptor (Homo sapiens) + Delta-type opioid receptor (Homo sapiens), …; cell-based MOR-DOR heterodimer luminescence, inverse agonism; inhibition, % at 9.3 µM; actives 0.21% (n = 340,000); AID 504357, 2011; in the data active means inhibition above about 22%, passing the limit was not always enough
# HTR5A inv ctr: HTR5A inverse agonists in luminescence cell assay, primary screen, counter-screen for OPRM1-OPRD1 heterodimer inverse agonist project, full-deck HTS; actives 0.083% (n = 340,000); inhibition, % at 9.3 µM; HTR5A cell line, inverse agonism; 5-hydroxytryptamine receptor 5A (Homo sapiens), P47898; in the data active means inhibition mostly above about 23%, no sharp cut-off; inactive means mostly below about 18%
# Target sequence (P47898 whole entry, looked up): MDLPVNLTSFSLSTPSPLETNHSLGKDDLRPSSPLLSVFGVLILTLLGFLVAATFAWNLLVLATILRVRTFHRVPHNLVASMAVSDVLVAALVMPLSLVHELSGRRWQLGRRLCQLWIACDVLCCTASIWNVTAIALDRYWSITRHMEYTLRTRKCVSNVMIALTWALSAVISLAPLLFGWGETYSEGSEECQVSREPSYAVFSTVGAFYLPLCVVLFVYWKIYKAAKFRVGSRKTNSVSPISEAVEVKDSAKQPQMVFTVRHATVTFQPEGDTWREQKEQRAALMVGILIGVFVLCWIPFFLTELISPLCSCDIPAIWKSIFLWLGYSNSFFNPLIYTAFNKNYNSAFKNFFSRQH
# m5-HT2A agonist: mouse Htr2a agonists via beta-arrestin recruitment, primary screen, cell-based, luminescence. activation, % at 7.6 µM. AID 624169, 2012. CHO-K1 mHTR2A beta-arrestin complementation; percent of 30 µM serotonin response. actives 0.66% (n = 360,000). 5-hydroxytryptamine receptor 2A (Mus musculus), P35363;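 active means activation above a run cutoff, the mean activation of all tested compounds plus 3 SD, cut at about 14% in these data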
# HTR5A ag ctr: HTR5A agonists in luminescence cell assay, primary screen, counter-screen for OPRM1-OPRD1 heterodimer agonist project, full-deck HTS | cell-based | activation, % at 9.3 µM | actives 0.61% (n = 340,000) | AID 504692, 2011; in the data active means activation mostly above about 9.5%, no sharp cut-off; inactive means mostly below about 7.6%
# MOR-DOR ag-2: OPRM1-OPRD1 heterodimerization promoters, counter-screen for HTR5A agonist project, cell-based, luminescence; shares compounds with HTR5A ag ctr; U2OS counter-screen cells, complementation luminescence, 3 h; activation, % at 9.3 µM; actives 13% (n = 800); AID 504913, 2011
# HTR5A ag conf: HTR5A agonists, retest of hits, confirmation, cell-based, luminescence; activation, % at 9.3 µM; actives 17% (n = 800); shares compounds with HTR5A ag ctr; HTR5A agonist cell assay; in the data active means activation above about 17%
# MOR ag counter: OPRM1 agonists via beta-arrestin recruitment, confirmation, counter-screen for mouse HTR2A agonist project, cell-based, luminescence, single concentration; shares compounds with m5-HT2A agonist; U2OS OPRM1 beta-arrestin PathHunter; DMSO 0%, DAMGO 9.3 µM 100%; activation, % at 9.3 µM; actives 5.3% (n = 2,300); AID 624380, 2012;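 active means mean activation above the mean of DMSO-only wells plus 3 SD, cut at about 0.5% in these data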
# HTR2A ag conf: mouse HTR2A agonists, beta-arrestin recruitment, confirmation, cell-based, luminescence, CHO-K1 PathHunter, triplicate | shares compounds with m5-HT2A agonist | DMSO 0%, 30 µM serotonin 100% | activation, % at 7.6 µM | actives 19% (n = 2,300) | AID 624381, 2012;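 active means mean activation across triplicates above the hit threshold derived in the original primary screen, cut at about 15% in these data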
# Hits are given with their value; - = inactive; . = no result shown; ! = a repeat was not active. Hits are enriched below; roughly 1.6% of the tested compounds scored in any of these assays. Unless noted, no stated cut-off is given here; in the data, active means activation above about 18%; inactive means the rest.
SMILES,MOR-DOR ag-1,MOR-DOR inv ag,HTR5A inv ctr,m5-HT2A agonist,HTR5A ag ctr,MOR-DOR ag-2,HTR5A ag conf,MOR ag counter,HTR2A ag conf
N#CC1=C(SCC(=O)NC2CC2)NC(=O)C(C#N)C12CCCCC2 (stereo not drawn),-,-,-,-,-,.,.,.,.
CCOc1cc(/C=C2\CN(C)C/C(=C\c3ccc(O)c(OCC)c3)C2=O)ccc1O,-,-,-,-,-,.,.,.,.
COc1ccc(CC(=O)Nc2ccc(-c3noc(-c4ccccc4OC)n3)cc2)cc1,-,-,-,18.2,22.9,221.0,-,3.0,-
Cc1cc(C)c(C(O)c2ncc(-c3cccc4ccccc34)[nH]2)c(C)c1 (stereo not drawn),.,.,.,-,.,.,.,.,.
CCCCOC(=O)c1ccc(OC(=O)c2cccnc2)cc1,-,-,-,-,-,.,.,.,.
COc1cccc(C2CC(OCCF)=CC(=O)O2)c1 (stereo not drawn),.,.,.,-,.,.,.,.,.
O=C(NCc1ccncc1)[C@@H]1CCCN1C(=O)[C@H]1CCCN1C(=O)c1cccc2ccccc12,.,.,.,-,.,.,.,.,.
COc1ccccc1NC(=O)c1ccc(NC(=O)c2nc3nccc(C)n3n2)cc1,-,-,-,-,-,.,.,.,.
CCN(CC)c1c(-c2ccccc2)c2cc(C)ccc2[nH]c1=O,-,-,-,-,26.6,-,-,.,.
COc1ccc(NC(=O)Cc2nc3ccccc3[nH]2)cc1,-,-,-,84.9,27.5,-,18.9,-,-
O=C(NC1CCCCC1)C(c1ccc(C(F)(F)F)cc1)n1c(=O)c(-c2ccco2)nc2ccccc21 (stereo not drawn),.,.,.,-,.,.,.,.,.
COc1ccc2cc3cc(C(=O)Nc4ccc5c(c4)OCCO5)oc3nc2c1,-,-,-,-,24.8,-,-,.,.
CCOc1ccccc1NC(=O)CSc1nnc(CNC(=O)c2ccccc2F)o1,-,-,-,17,-,.,.,-,-
COC(=O)c1c(NC(=O)c2ccccc2C(=O)O)sc2c1CCC2,-,-,-,-,19.8,-,-,.,.
CCn1nc(C)c(/C=N/NC(=O)c2ccoc2C)c1C,-,-,-,-,18.1,-,-,.,.
O=C1NC[C@H](CCCCN2CCN(CCc3ccccc3)C(=O)C2=O)N(CCC2CCCCC2)C1=O,.,.,.,-,.,.,.,.,.
CCOc1ccc(N2C(=O)CC(NCCc3c[nH]c4ccccc34)C2=O)cc1 (stereo not drawn),-,-,-,18.9,71.3,-,-,-,-
C=CCn1c(Br)nc2c1c(=O)[nH]c(=O)n2C,-,-,-,19.3,17.6,-,-,-,-
O=C1c2ccccc2C(=O)N1CCc1c[nH]c2ccc(O)cc12,-,-,-,17.8,23.9,-,-,-,-
COc1ccc(C(O)c2nc(-c3cccc(NC(C)=O)c3)cs2)cc1 (stereo not drawn),.,.,.,-,.,.,.,.,.
CC(C)N=c1scc(-c2cccs2)n1/N=C/c1ccc(O)c(O)c1O,-,-,-,14.6,14.4,19.8,-,1.1,17.8
Cn1c(=O)c2cc(NC(=O)CCc3cccnc3)ccc2n1Cc1cccc(C(F)(F)F)c1,.,.,.,-,.,.,.,.,.
CC1CC(=O)Nc2ccccc2N1S(=O)(=O)c1ccc(Cl)cc1 (stereo not drawn),-,-,-,-,-,.,.,.,.
COc1cccc(-c2nc(-c3ccc(NC(=O)Cc4ccccc4OC)cc3)no2)c1,-,-,-,-,-,.,.,.,.
COc1cccc(CNC(=O)COC(=O)CNC(=O)c2ccc(-c3ccccc3)cc2)c1,-,-,-,-,14.8,-,-,.,.
SMILES,MOR-DOR ag-1,MOR-DOR inv ag,HTR5A inv ctr,m5-HT2A agonist,HTR5A ag ctr,MOR-DOR ag-2,HTR5A ag conf,MOR ag counter,HTR2A ag conf
Cc1ccc([C@H]2C[C@H](O)[C@@H](n3cc(C4CC4)nn3)CN2Cc2cccs2)cc1,.,.,.,-,.,.,.,.,.
O=C(COC(=O)c1cn(-c2ccccc2)nc1-c1ccc(F)cc1)Nc1ncc(Cl)cc1Cl,-,-,-,-,-,.,.,.,.
CCCN1C[C@H](CSC)C[C@@H]2c3cccc4[nH]cc(c34)C[C@H]21,-,-,-,113.3,90.4,38.1,-,-,160.2
CCn1c(N2CCN(S(=O)(=O)c3ccc(OC)cc3)CC2)nc2ccccc21,-,-,-,16.9,18.1,-,37.1,-,44.5
Cc1ccc(S(=O)(=O)N2CCN(C(=O)c3ccco3)CC2)cc1,-,-,-,-,-,.,.,.,.
COc1ccc(NC(=O)C2CCCN(CCCc3ccccc3)C2)cc1OCC(C)C (stereo not drawn),-,-,-,-,15.8,-,-,.,.
COc1ccccc1Nc1nc(N2CCOCC2)nc(N2CCOCC2)n1,-,-,-,16!,-,.,.,-,-
CCCCC(=O)N(C)c1c(CC)nc2c(OCCOc3ccc(F)cc3)cccn12,.,.,.,-,.,.,.,.,.
CCn1nc(C)c(/C=N/NC(=O)c2nc3nc(C)cc(C)n3n2)c1C,-,-,-,-,15.8,-,-,.,.
Cc1ccc(N2CCN(C(=O)N3CCCC3)CC2)cc1Cl,-,-,-,-,-,.,.,.,.
C=CCN1CCc2c(cc(O)c(O)c2Br)[C@@H](c2ccccc2)C1,-,-,-,61.2,57.4,-,59.5,-,141.0
CC(C)(C)OC(=O)C[C@@H]1C/C=C\C[C@@H](CC(=O)N[C@H](CO)Cc2ccccc2)C(=O)N2CCC[C@@H]2COC1=O,-,-,-,-,16.4,22.7,-,.,.
COc1ccc(-c2csc(NC(=O)c3ccccc3NS(=O)(=O)c3ccc(F)c(F)c3)n2)cc1,-,-,-,17.9,15.4,24.4,-,-,24.1
Cc1cc(C(C)(C)C)c(O)c(C)c1CC1=NCCN1,-,-,-,31.8,84.1,-,85.6,-,41.2
CCC(=O)N1CCC1(C)C(=O)Nc1ccc2c(c1)CCN2C(C)=O (stereo not drawn),.,.,.,-,.,.,.,.,.
Cc1ccc(OCCNC(=O)[C@H]2O[C@@H](n3ccc(=O)[nH]c3=O)[C@H](O)[C@@H]2O)cc1C,.,.,.,43.5,.,.,.,-,-
COc1ccc2cc3cc(C(=O)NCc4ccc5c(c4)OCO5)oc3nc2c1,-,-,-,-,-,.,.,.,.
Cc1cccn2c(=O)c3cc(S(=O)(=O)c4ccc(F)cc4)c(=N)n(Cc4ccco4)c3nc12,-,-,-,-,-,.,.,.,.
